PubChem BioAssay (NCATS)
Results filed as inconclusive are left out. Active and inactive are the calls of the source. Unless noted, calls follow the shape of the dose curve; as a rule, active = well fitted curve in the direction sought with a large enough effect; inconclusive = small, poorly fitted or top-dose-only effect, or another doubt; inactive = no such curve, though single readings can be large; an effect the other way counts as inactive or inconclusive.

Legend:
[1] = biological target: T1, Tyrosine-protein phosphatase non-receptor type substrate 1 (Homo sapiens) + Leukocyte surface antigen CD47 (Homo sapiens) (UniProt P78324+Q08722); experiment: CD47-SIRPalpha protein protein interaction - LANCE assay qHTS validation (AID 1347057; active = well fitted curve in the direction sought with a large enough effect in the signal ratio, with a control signal flat, not every such curve was filed as active; the % refers to the signal ratio; also: series mostly up to about 38 µM; 0% is about no effect)
How it was run: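 First, His-tagged CD47 and Eu-labelled anti-His antibody met the compound for 30 min; next, site-specifically biotinylated SIRPalpha was added for 30 min; finally streptavidin-APC was added before reading the TR-FRET ratio.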

[2] = biological target: T1, Tyrosine-protein phosphatase non-receptor type substrate 1 (Homo sapiens) + Leukocyte surface antigen CD47 (Homo sapiens); experiment: CD47-SIRPalpha protein protein interaction - HTRF assay qHTS validation (AID 1347058; active = well fitted curve in the direction sought with a large enough effect in the signal ratio, not every such curve was filed as active; the % refers to the signal ratio;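 also: recombinant soluble extracellular CD47 with His tag and biotinylated SIRPalpha domains; series mostly up to about 38 µM; 0% is about no effect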)
How it was run: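 TR-FRET read (Ch1/Ch2 ratio) of soluble extracellular CD47 and Avi-biotinylated SIRPalpha domains in PBS pH 7.4 with 0.05% IGEPAL; 7-point compound titration. Sequential 30 min room-temperature steps; non-biotinylated SIRPalpha as control inhibitor.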

[3] = biological target: T1, Tyrosine-protein phosphatase non-receptor type substrate 1 (Homo sapiens) + Leukocyte surface antigen CD47 (Homo sapiens); experiment: CD47-SIRPalpha protein protein interaction - Alpha assay qHTS validation (AID 1347059);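 also: bead proximity luminescence from CD47 binding SIRPalpha after compound preincubation with SIRPalpha; % is scaled to controls: 0 for no effect and ±100 for the full control effect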
How it was run: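 Binding is measured by AlphaScreen proximity: Ni-NTA acceptor beads capture His-CD47, streptavidin donor beads capture biotin-SIRPalpha. Each of three additions (SIRPalpha with compound, CD47, beads) incubates 30 min at room temperature protected from light.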

[4] = biological target: Parathyroid hormone/parathyroid hormone-related peptide receptor (Homo sapiens) (UniProt Q03431); experiment: qHTS for PTHR1 Agonists: Optimization Screen against the NCGC LOPAC library (AID 1347079);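 also: GloSensor cAMP luminescence in HEK-293 GP2 cells expressing human PTHR1 with IBMX; 0% is about no effect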
How it was run: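 Compounds were tested across a qHTS titration. PTHR1-expressing GP2 cells report cAMP rises via GloSensor luminescence after 1 hr compound exposure at 37C with IBMX present.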

[5] = qHTS of pediatric cancer cell lines to identify multiple opportunities for drug repurposing: Primary screen for TC32 cells (AID 1347089); also: % is scaled to controls: 0 for no effect and ±100 for the full control effect; nearly all actives have a fitted effect of over 60% in size
How it was run: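 Luminescent ATP read-out (CellTiter-Glo) of metabolically active TC32 cells after 48 h exposure. Concentration-response curves came from 11-point (MIPE, 0.78 nM–46 µM) or 8-point (NPC, 0.59 nM–46 µM) primary titrations; follow-up used 11 points.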

[6] = qHTS of pediatric cancer cell lines to identify multiple opportunities for drug repurposing: Primary screen for DAOY cells (AID 1347090);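 also: series mostly up to about 46 µM; plate controls were DMSO for no effect and bortezomib for full effect; nearly all actives have a fitted effect of over 55% in size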
How it was run: (§1)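 Cell viability, CellTiter-Glo luminescence; 500-1,000 cells/well, 8- or 11-point titration, 48 h compound exposure at 37 degrees C, 5% CO2. Controls: DMSO neutral, bortezomib 2.3 µM final as positive.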

[7] = qHTS of pediatric cancer cell lines to identify multiple opportunities for drug repurposing: Primary screen for SJ-GBM2 cells (AID 1347091);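 also: plate controls were DMSO neutral control for no effect and bortezomib for full effect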
How it was run: as §1

[8] = qHTS of pediatric cancer cell lines to identify multiple opportunities for drug repurposing: Primary screen for A673 cells (AID 1347092); also: % is scaled to controls: 0 for no effect and ±100 for the full control effect; nearly all actives have a fitted effect of over 45% in size
How it was run: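 Cell viability of A673 measured by CellTiter-Glo ATP luminescence after 48 hours compound exposure. Dilution series spanned 0.78 nM to 46 µM (MIPE, 11-point) or 0.59 nM to 46 µM (NPC, 8-point); bortezomib 2.3 uM positive control.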

[9] = qHTS of pediatric cancer cell lines to identify multiple opportunities for drug repurposing: Primary screen for SK-N-MC cells (AID 1347093);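 also: series mostly up to about 46 µM; plate controls were DMSO neutral control for no effect and bortezomib for full effect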
How it was run: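 Metabolically active cells were quantified by ATP-dependent luminescence (CellTiter-Glo, 15 min at room temperature) following 48 h treatment. Cells had been plated at 500-1,000 per well and settled for 5 h beforehand.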

[10] = qHTS of pediatric cancer cell lines to identify multiple opportunities for drug repurposing: Primary screen for BT-37 cells (AID 1347094);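 also: series mostly up to about 57 µM; plate controls were DMSO for no effect and bortezomib for full effect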
How it was run: (§2)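 Readout: CellTiter-Glo luminescence, 48 h treatment. Controls DMSO (neutral) and bortezomib 2.3 µM final (positive). Potency and efficacy taken from primary-screen concentration-response curves.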

[11] = qHTS of pediatric cancer cell lines to identify multiple opportunities for drug repurposing: Primary screen for NB-EBc1 cells (AID 1347095);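 also: plate controls were DMSO neutral control for no effect and bortezomib for full effect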
How it was run: as §2

[12] = qHTS of pediatric cancer cell lines to identify multiple opportunities for drug repurposing: Primary screen for U-2 OS cells (AID 1347096);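 also: plate controls were DMSO wells for no effect and bortezomib positive control wells for full effect; nearly all actives have a fitted effect of over 50% in size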
How it was run: (§3)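 Cells (500-1,000/well) rested 5 h, then received compounds for 48 h; metabolically active cells were measured by CellTiter-Glo luminescence. Final concentrations spanned up to 46 µM (MIPE, 11-point) or 0.59 nM-46 µM (NPC, 8-point) in primary screens, 11-point in follow-ups.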

[13] = qHTS of pediatric cancer cell lines to identify multiple opportunities for drug repurposing: Primary screen for Saos-2 cells (AID 1347097); also: % is scaled to controls: 0 for no effect and ±100 for the full control effect; nearly all actives have a fitted effect of over 40% in size
How it was run: as §2

[14] = qHTS of pediatric cancer cell lines to identify multiple opportunities for drug repurposing: Primary screen for SK-N-SH cells (AID 1347098); also: nearly all actives have a fitted effect of over 65% in size; also: potency is read from the fitted curve at half-maximal effect; as to activity change, negative = cytotoxic: % is scaled to controls: 0 for no effect and ±100 for the full control effect
How it was run: as §3

[15] = qHTS of pediatric cancer cell lines to identify multiple opportunities for drug repurposing: Primary screen for NB1643 cells (AID 1347099);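 also: plate controls were DMSO neutral control for no effect and bortezomib positive control for full effect; nearly all actives have a fitted effect of over 50% in size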
How it was run: as §2

[16] = qHTS of pediatric cancer cell lines to identify multiple opportunities for drug repurposing: Primary screen for LAN-5 cells (AID 1347100);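 also: plate controls were DMSO neutral control for no effect and bortezomib positive control for full effect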
How it was run: as §3

[17] = qHTS of pediatric cancer cell lines to identify multiple opportunities for drug repurposing: Primary screen for BT-12 cells (AID 1347101);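 also: plate controls were DMSO for no effect and bortezomib positive control for full effect; nearly all actives have a fitted effect of over 25% in size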
How it was run: as §3

[18] = qHTS of pediatric cancer cell lines to identify multiple opportunities for drug repurposing: Primary screen for RD cells (AID 1347104);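 also: plate controls were DMSO for no effect and bortezomib for full effect; nearly all actives have a fitted effect of over 55% in size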
How it was run: as §2

[19] = qHTS of pediatric cancer cell lines to identify multiple opportunities for drug repurposing: Primary screen for OHS-50 cells (AID 1347103); also: nearly all actives have a fitted effect of over 40% in size; also: potency is read from the fitted curve at half-maximal effect;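 as to activity change, negative = cytotoxic: plate controls were DMSO neutral control for no effect and bortezomib positive control for full effect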
How it was run: as §3

[20] = qHTS of pediatric cancer cell lines to identify multiple opportunities for drug repurposing: Primary screen for Rh18 cells (AID 1347102); also: % is scaled to controls: 0 for no effect and ±100 for the full control effect; nearly all actives have a fitted effect of over 65% in size
How it was run: as §3

Parathyroid hormone/parathyroid hormone-related peptide receptor (Homo sapiens), sequence (Q03431 whole entry, looked up): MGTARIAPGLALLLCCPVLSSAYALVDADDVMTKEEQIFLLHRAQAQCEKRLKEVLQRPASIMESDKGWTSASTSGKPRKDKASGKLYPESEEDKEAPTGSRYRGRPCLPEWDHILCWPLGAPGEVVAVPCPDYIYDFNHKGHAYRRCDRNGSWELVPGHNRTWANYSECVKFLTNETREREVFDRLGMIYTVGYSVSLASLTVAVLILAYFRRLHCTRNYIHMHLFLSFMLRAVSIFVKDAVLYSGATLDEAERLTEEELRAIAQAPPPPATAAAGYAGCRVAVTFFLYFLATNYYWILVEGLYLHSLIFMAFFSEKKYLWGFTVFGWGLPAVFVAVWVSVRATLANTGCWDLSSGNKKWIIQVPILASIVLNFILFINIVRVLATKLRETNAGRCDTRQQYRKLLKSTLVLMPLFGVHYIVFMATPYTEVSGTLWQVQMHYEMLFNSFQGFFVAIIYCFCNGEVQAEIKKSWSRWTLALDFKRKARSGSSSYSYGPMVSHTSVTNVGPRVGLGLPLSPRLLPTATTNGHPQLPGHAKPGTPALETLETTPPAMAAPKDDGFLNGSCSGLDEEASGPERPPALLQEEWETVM
T1 sequence (P78324 whole entry, looked up): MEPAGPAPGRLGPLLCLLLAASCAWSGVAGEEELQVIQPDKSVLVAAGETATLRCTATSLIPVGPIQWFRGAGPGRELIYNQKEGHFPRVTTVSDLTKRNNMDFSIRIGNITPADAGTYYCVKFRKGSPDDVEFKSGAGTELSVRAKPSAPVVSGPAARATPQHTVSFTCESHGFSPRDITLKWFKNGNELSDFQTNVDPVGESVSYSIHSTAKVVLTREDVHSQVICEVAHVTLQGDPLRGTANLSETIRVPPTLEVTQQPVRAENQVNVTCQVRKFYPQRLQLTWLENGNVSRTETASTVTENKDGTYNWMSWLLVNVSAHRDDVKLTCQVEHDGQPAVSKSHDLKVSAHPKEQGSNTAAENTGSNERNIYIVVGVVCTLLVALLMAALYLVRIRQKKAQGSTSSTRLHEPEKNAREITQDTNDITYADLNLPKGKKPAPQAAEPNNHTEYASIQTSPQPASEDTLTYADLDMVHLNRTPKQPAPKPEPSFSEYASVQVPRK
T1 sequence (Q08722 whole entry, looked up): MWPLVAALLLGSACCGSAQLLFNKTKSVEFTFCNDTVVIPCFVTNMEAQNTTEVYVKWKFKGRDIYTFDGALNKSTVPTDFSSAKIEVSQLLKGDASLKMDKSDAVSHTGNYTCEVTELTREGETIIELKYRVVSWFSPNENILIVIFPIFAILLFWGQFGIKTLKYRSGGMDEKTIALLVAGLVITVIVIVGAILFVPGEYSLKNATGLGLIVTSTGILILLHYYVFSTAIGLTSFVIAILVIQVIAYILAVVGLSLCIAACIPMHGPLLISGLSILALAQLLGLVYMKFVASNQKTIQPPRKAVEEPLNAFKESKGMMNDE

CN(C)CCN(Cc1cccs1)c1ccccn1
inactive: outcome [1] | outcome [2] | Potency [3] | outcome [4] | Potency [5] | Potency [6] | Potency [7] | Potency [8] | Potency [9] | Potency [10] | Potency [11] | Potency [12] | Potency [13] | Potency [14] | Potency [15] | Potency [16] | Potency [17] | Potency [18]

CNCCCN1c2ccccc2CCc2ccccc21
inactive: outcome [1] | outcome [2] | Potency [3] | outcome [4] | Potency [5] | Potency [6] | Potency [12] | Potency [13] | Potency [15] | Potency [16]
active: Potency [14] 30.7 µM | Potency [19] 15.5 µM

NC(=O)c1cn(Cc2c(F)cccc2F)nn1
inactive: outcome [1] | outcome [2] | Potency [3] | outcome [4] | Potency [5] | Potency [6] | Potency [7] | Potency [8] | Potency [9] | Potency [10] | Potency [11] | Potency [12] | Potency [13] | Potency [14] | Potency [15] | Potency [16] | Potency [17] | Potency [19] | Potency [18]

C[N+](C)(C)CCOC(N)=O
inactive: outcome [1] | outcome [2] | Potency [3] | outcome [4] | Potency [5] | Potency [6] | Potency [7] | Potency [8] | Potency [9] | Potency [10] | Potency [11] | Potency [12] | Potency [13] | Potency [14] | Potency [15] | Potency [16] | Potency [17] | Potency [19] | Potency [18]

CCN(CC)CCOCCOC(=O)C1(c2ccccc2)CCCC1
inactive: outcome [1] | outcome [2] | Potency [3] | outcome [4] | Potency [5] | Potency [6] | Potency [7] | Potency [8] | Potency [9] | Potency [11] | Potency [12] | Potency [13] | Potency [14] | Potency [15] | Potency [16] | Potency [17]

CCN(CC)CC(=O)Nc1c(C)cccc1C
inactive: outcome [1] | outcome [2] | Potency [3] | outcome [4] | Potency [5] | Potency [7] | Potency [8] | Potency [9] | Potency [10] | Potency [11] | Potency [12] | Potency [13] | Potency [14] | Potency [15] | Potency [16] | Potency [17] | Potency [20] | Potency [19] | Potency [18]

CC(C)[N+](C)(CCOC(=O)C1c2ccccc2Oc2ccccc21)C(C)C
inactive: outcome [1] | outcome [2] | Potency [3] | outcome [4] | Potency [5] | Potency [6] | Potency [7] | Potency [8] | Potency [9] | Potency [10] | Potency [11] | Potency [12] | Potency [13] | Potency [14] | Potency [15] | Potency [16] | Potency [20] | Potency [19] | Potency [18]

CN(C)CCOC(=O)COc1ccc(Cl)cc1
inactive: outcome [1] | outcome [2] | Potency [3] | outcome [4] | Potency [5] | Potency [6] | Potency [7] | Potency [8] | Potency [9] | Potency [10] | Potency [11] | Potency [12] | Potency [13] | Potency [14] | Potency [15] | Potency [16] | Potency [17] | Potency [20] | Potency [19] | Potency [18]

CN1C(=O)CC[C@H]1c1cccnc1
inactive: outcome [1] | outcome [2] | Potency [3] | outcome [4] | Potency [5] | Potency [6] | Potency [7] | Potency [8] | Potency [9] | Potency [10] | Potency [11] | Potency [12] | Potency [13] | Potency [14] | Potency [15] | Potency [16] | Potency [17] | Potency [20] | Potency [19] | Potency [18]

COCCc1ccc(OCC(O)CNC(C)C)cc1 (stereo not drawn)
inactive: outcome [1] | outcome [2] | Potency [3] | outcome [4] | Potency [5] | Potency [7] | Potency [8] | Potency [9] | Potency [10] | Potency [11] | Potency [12] | Potency [13] | Potency [14] | Potency [15] | Potency [16] | Potency [17] | Potency [20] | Potency [19] | Potency [18]

O=C(O)CN(CCOCCOCCN(CC(=O)O)CC(=O)O)CC(=O)O
inactive: outcome [1] | outcome [2] | Potency [3] | outcome [4] | activity change, negative = cytotoxic [5] 12.3% [at 0.594 µM] | activity change, negative = cytotoxic [7] 26.6% [at 0.597 µM] | activity change, negative = cytotoxic [8] 8.27% [at 0.597 µM] | activity change, negative = cytotoxic [9] 0.435% [at 0.597 µM] | activity change, negative = cytotoxic [10] 13% [at 0.745 µM] | activity change, negative = cytotoxic [11] 21.8% [at 0.597 µM] | activity change, negative = cytotoxic [12] 10.9% [at 0.597 µM] | activity change, negative = cytotoxic [13] -2.21% [at 0.597 µM] | activity change, negative = cytotoxic [14] -13% [at 0.741 µM] | activity change, negative = cytotoxic [15] 28.6% [at 0.597 µM] | activity change, negative = cytotoxic [16] 27.7% [at 0.597 µM] | activity change, negative = cytotoxic [17] 8.07% [at 0.745 µM] | activity change, negative = cytotoxic [20] 14.5% [at 0.597 µM] | activity change, negative = cytotoxic [19] 12.9% [at 0.73 µM] | activity change, negative = cytotoxic [18] 10.3% [at 0.597 µM]

CN(C)C(=O)Oc1cccc([N+](C)(C)C)c1
inactive: outcome [1] | outcome [2] | Potency [3] | outcome [4] | Potency [5] | Potency [7] | Potency [8] | Potency [9] | Potency [10] | Potency [11] | Potency [12] | Potency [13] | Potency [14] | Potency [15] | Potency [16] | Potency [17] | Potency [20] | Potency [19] | Potency [18]

NC1=NCC2c3ccccc3Cc3ccccc3N12 (stereo not drawn)
inactive: outcome [1] | outcome [2] | Potency [3] | outcome [4] | Potency [5] | Potency [6] | Potency [7] | Potency [8] | Potency [10] | Potency [11] | Potency [12] | Potency [13] | Potency [14] | Potency [15] | Potency [16] | Potency [19] | Potency [18]

NC(N)=NC(=O)Cc1c(Cl)cccc1Cl
inactive: outcome [1] | outcome [2] | Potency [3] | outcome [4] | Potency [5] | Potency [6] | Potency [7] | Potency [8] | Potency [9] | Potency [10] | Potency [12] | Potency [13] | Potency [14] | Potency [15] | Potency [16] | Potency [20] | Potency [18]
